The results in this text go back to PubChem BioAssay AID1305 (SRMLSC, 2008).

Among all 1,200 compounds or so, fewer than 10 were called active. No rule for the calls is given here. Not all results are given here.

The nature of the assay: 5-FOA growth of efflux-deficient control yeast, dose response, counter-screen for RAM network inhibitor project, S. cerevisiae, OD615 (AID 1305).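 Also: plate controls were vehicle for no effect and reference inhibitor for full effect.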 As to conditions: S. cerevisiae efflux-deficient reporter strain, 5-FOA growth OD615, 2 days, stronger effect = higher value; at 100 µM unless noted. In general terms: Counterscreens check selectivity or assay interference.
As for `CCC(C)(C)c1ccc(Oc2ccc(NC(=O)COC(=O)C3=COCCO3)cc2)cc1`, the max inhibition is 1.41% (inactive).

`Cc1ccccc1CSCCNC(=O)c1ccc(N(C)S(=O)(=O)c2ccccc2)cc1`: the max inhibition is 3.2% (inactive). Take `Fc1ccc(-n2c(Cc3ccccc3)nnc2SCc2nc(-c3ccc(Cl)cc3)no2)cc1`: the max inhibition was 1.1% [setting not given] (inactive). Consider `COCCN(C(=O)C(C)C)c1nnc(-c2ccc(C(C)(C)C)cc2)s1`, for which the max inhibition is 1.87% [at 50 µM] (inactive). With `COc1ccc(/C=C(\NC(=O)c2ccc(OCC(C)C)cc2)C(=O)OCc2ccco2)cc1`, the max inhibition is 3.48% (inactive).

As to `O=C(COC(=O)/C(=C/c1cccs1)c1cccs1)NCc1ccccc1Cl`, the max inhibition is 1.81% [at 25 µM] (inactive). For `Cc1c(N=Nc2ccc(N(C)C)cc2)c(=O)n(-c2ccccc2)n1C` the value was 20% (inactive).

Turning to `CN(C)S(=O)(=O)c1cccc(NC(=O)COC(=O)C2(c3ccccc3F)CCCC2)c1`, the max inhibition is 1.8% [at 50 µM] (inactive).

Turning to `CCOC(=O)c1sc2nc(CSCC(=O)OCc3ccc(C(=O)OC)o3)[nH]c(=O)c2c1C`, the max inhibition was 2.47% [at 50 µM] (inactive). For `CCN=C1S/C(=C\c2cc(Br)ccc2OCC(=O)OCC)C(=O)N1CC` the value was 3.82% [at 50 µM] (inactive).

On to `Cc1cccc(-n2c(SCC(=O)Nc3cccc(S(=O)(=O)NC4=NCCCCC4)c3)nc3ccccc3c2=O)c1C`, for which the max inhibition was 2.12% [setting not given] (inactive).

As for `c1ccc(-c2csc(N3CCc4ccccc4C3)n2)cc1`, the max inhibition was 4.47% (inactive). Consider `O=C(COC(=O)/C=C/c1nc2ccccc2s1)Nc1ccccc1Oc1ccccc1`, for which the max inhibition was 1.95% [at 1.563 µM] (inactive).

For the compound `O=C(OCc1ccc(Br)cc1)c1cccc(-c2nnc(-c3ccccc3)o2)c1`, the max inhibition is 3.97% [at 50 µM] (inactive).

For `CC(=O)c1c(Nc2ccccc2)sc(C(=O)c2ccccc2)c1C`, the max inhibition is 4.16% [at 50 µM] (inactive).

Turning to `CCCSc1nc(NCc2ccco2)c2c3c(sc2n1)COC(C)(CC)C3` (stereo not drawn), the max inhibition was 4.05% [at 50 µM] (inactive). In the case of `Cc1ccc(NC2=C(Cl)C(=O)OC2OC(=O)c2ccccc2C)cc1` (stereo not drawn), the max inhibition was 1.91% [at 50 µM] (inactive).

As to `Cc1cc(C)cc(NC(=O)CSCc2cnn(-c3ccccc3)c2-n2cccc2)c1`, the max inhibition was 6.62% (inactive). For `COC(=O)CCCCCN1C(=O)NC(c2ccc(-c3ccccc3)cc2)C(C(=O)OCc2ccccc2)=C1C` (stereo not drawn) the value was 4.42% [at 25 µM] (inactive); for `O=C(NCc1ccccc1)C1=C[C@@H](c2ccc(C(F)(F)F)cc2)C[C@@H](OCc2ccc(CO)cc2)O1`, 3.48% (inactive); for `Cc1ccc(N=Nc2c(C)[nH]n(-c3ccccc3)c2=O)cc1`, 1.87% [at 50 µM] (inactive).

As to `COC(=O)c1sccc1NC(=O)c1csc2c1CCCC2`, the max inhibition was 4.49% [at 25 µM] (inactive). In the case of `CC(O)C(NS(=O)(=O)c1ccc(Cl)cc1)C(=O)OCc1cc([N+](=O)[O-])cc2c1OCOC2` (stereo not drawn), the max inhibition is 1.67% (inactive). For `COc1ccc(Cl)cc1NC(=O)NC(C)C(C)(C)C` (stereo not drawn), the max inhibition was 1.97% [setting not given] (inactive). As to `CCOC(=O)CC(=O)CSc1nc(-c2ccccc2)cc(-c2ccc(Cl)cc2)c1C#N`, the max inhibition is 1.73% [setting not given] (inactive). For `C=CCOC(=O)C1=C(C)NC(SCC(=O)OCC)=C(C#N)C1c1ccc(C)cc1` (stereo not drawn) the value was 4.12% (inactive); for `CCCCn1ccnc1C(=O)c1cccc(S(=O)(=O)N2c3ccccc3CC2C)c1` (stereo not drawn), 3.37% (inactive); for `CN(c1ccccc1)c1ccc(/C=c2\s/c(=C(/C#N)C(=O)C(C)(C)C)n(Cc3ccco3)c2=O)cc1`, 4.2% [at 25 µM] (inactive).

`N/C(Cc1ccc([N+](=O)[O-])cc1)=N\OC(=O)COc1ccc2ccccc2c1`: the max inhibition is 1.6% (inactive). For `COc1ccc(/C(C)=N/Nc2cc(C(F)(F)F)ccc2Cl)c(OC)c1` the value was 2.82% (inactive). As for `Cc1cc2ccccc2n1CCNC(=O)COc1ccc2ccccc2c1`, the max inhibition is 4.22% (inactive). As for `N#C/C(=C\C1=C(N2CCOCC2)C(=C\c2ccccc2)/CC1)C(=O)Nc1ccccc1F`, the max inhibition was 1.39% [setting not given] (inactive).

In the case of `COc1ccc(O[C@H]2C=C[C@@H](c3ccccc3)O[C@@H]2CO/N=C/C[C@@H]2C=C[C@H](OC(C)=O)[C@@H](COC(C)=O)O2)cc1`, the max inhibition is 1.15% [setting not given] (inactive). Regarding `O=C(COC(=O)CCCNC(=O)c1ccc(Cl)cc1)Nc1cc(Cl)ccc1Cl`, the max inhibition was 3.65% (inactive). Take `COc1c(Br)cc2c(C)c(C(=O)N3CCOCC3)oc2c1Br`: the max inhibition was 1.57% [setting not given] (inactive). For `CCC1C/C(=C/c2cccs2)C(=O)/C(=C/c2cccs2)C1` (stereo not drawn) the value was 6.29% (inactive). For `CCc1nc(Nc2ccc3nccnc3c2)c2oc3ccccc3c2n1` the value was 13.2% (inactive); for `Oc1c(Cl)cc(Cl)c(Cl)c1Cc1c(O)c(Cl)cc(Cl)c1Cl`, 0.89% [setting not given] (inactive); for `O=C(CCC(=O)OCc1cccc(C(=O)Oc2ccccc2)c1)Nc1cccc2ccccc12`, 2.95% [at 12.5 µM] (inactive). Consider `O=C1/C(=C/c2ccc3c(c2)OCO3)CCC/C1=C\c1ccc2c(c1)OCO2`, for which the max inhibition was 4.85% [at 50 µM] (inactive). For `CCOC(=O)CSC1=C(C#N)C(c2ccco2)C(C(=O)OCc2ccccc2)=C(C)N1` (stereo not drawn) the value was 1.67% (inactive); for `Cc1ccc(S(=O)(=O)c2c(N)n(C)c3nc4ccccc4nc23)cc1`, 4.57% (inactive).

Consider `CCC(C(=O)OCC(=O)Nc1c(Cl)cc(Cl)cc1Cl)c1ccccc1` (stereo not drawn), for which the max inhibition was 2.14% [setting not given] (inactive). For the compound `C=CCO/N=C(\C)c1c(O)c(C)c(-c2ccccc2)n(-c2ccccc2)c1=O`, the max inhibition is 3.26% (inactive). For `COc1ccc2c(c1)CCc1c(C(=O)N3CCc4ccccc4C3)noc1-2` the value was 1.6% [setting not given] (inactive); for `CCOc1ccc(CN(Cc2ccco2)C(c2cccs2)c2nnnn2C(C)(C)C)cc1` (stereo not drawn), 4.45% (inactive). For the compound `Cc1ccc(C(=O)/C=C/c2c(C)nn(-c3ccccc3)c2Cl)cc1`, the max inhibition is 7.53% (inactive). For `CCCCC(C(=O)OCC(=O)c1ccc(OC)cc1)N1C(=O)c2ccccc2C1=O` (stereo not drawn) the value was 4.61% (inactive).
